Compounds without any hit were thinned out: in the full panel of roughly 79,000, 15% have a hit. Calls of active or inactive are those of the source. Rule as the data show it: active = growth inhibition above about 70%; inactive = the rest.
Columns and labels:
[1] = NCI Yeast Anticancer Drug Screen. Data for the rad52 strain (AID 147);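 also: 0% = growth of vehicle-treated control cultures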; details: S. cerevisiae rad52 mutant growth inhibition, stronger effect = higher value
Method in brief: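 Inhibition of yeast growth, referenced to vehicle controls, was the measured output for a strain with defective DNA damage repair.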

[2] = NCI Yeast Anticancer Drug Screen. Data for the wt1 strain (AID 149);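 also: 0% = growth of vehicle-treated wt1 cultures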; details: S. cerevisiae wt1 strain (SPY 50644) growth inhibition, stronger effect = higher value
Method in brief: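 Readout: yeast growth inhibition, normalised to vehicle controls, in the wt1 strain exposed to test compounds.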

[3] = NCI Yeast Anticancer Drug Screen. Data for the rad50EPP+ strain (AID 151);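 also: 0% = growth of vehicle-treated control cultures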; details: S. cerevisiae rad50 mutant strain, stronger effect = higher value
Method in brief: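 Genetically defined yeast (rad50EPP+, DNA damage repair alteration) is grown with compound, and inhibition of growth is expressed relative to vehicle-treated controls.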

[4] = NCI Yeast Anticancer Drug Screen. Data for the mgt1 strain (AID 153); details: S. cerevisiae mgt1 mutant growth inhibition, stronger effect = higher value
Method in brief: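 In the mgt1 strain, test compounds were added and growth inhibition was determined relative to vehicle-treated controls.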

[5] = NCI Yeast Anticancer Drug Screen. Data for the rad50 strain (AID 155);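 also: 0% = growth of vehicle-only cultures of the same strain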; details: S. cerevisiae rad50 strain growth inhibition, stronger effect = higher value
Method in brief: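 Compounds were tested on a yeast strain with an engineered DNA damage repair alteration; the reported value is growth inhibition normalised to vehicle treatment.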

[6] = NCI Yeast Anticancer Drug Screen. Data for the mec2-1 strain (AID 157); details: S. cerevisiae mec2-1 strain, stronger effect = higher value
Method in brief: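 Each compound was tested on mec2-1 yeast, a strain altered in DNA damage repair or cell cycle control. Growth inhibition is reported relative to vehicle.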

[7] = NCI Yeast Anticancer Drug Screen. Data for the rad14 strain (AID 159);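 also: 0% = growth of vehicle-treated control cultures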; details: S. cerevisiae rad14 strain growth inhibition, stronger effect = higher value
Method in brief: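 Compound-treated yeast with a defined DNA-repair lesion; growth inhibition normalised to vehicle-treated cultures.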

[8] = NCI Yeast Anticancer Drug Screen. Data for the sgs1 mgt1 strain (AID 161);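 also: 0% = growth of cultures given vehicle only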; details: S. cerevisiae sgs1 mgt1 strain, stronger effect = higher value
Method in brief: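 Test agents were incubated with a DNA-repair-mutant yeast strain. Growth was then read and compared against vehicle-treated controls.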

[9] = NCI Yeast Anticancer Drug Screen. Data for the CLN2oe strain (AID 163);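 also: 0% = growth of vehicle-only control cultures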; details: S. cerevisiae CLN2oe strain, stronger effect = higher value
Method in brief: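 First, the altered yeast strain was treated with each compound; second, its growth was measured; finally, inhibition was derived by comparison with vehicle controls.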

[10] = NCI Yeast Anticancer Drug Screen. Data for the cln2 rad14 strain (AID 165);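 also: 0% = growth equal to vehicle treated cultures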; details: S. cerevisiae cln2 rad14 strain, stronger effect = higher value
Method in brief: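 Test compounds were added to cln2 rad14 yeast cultures; inhibition of growth was then determined by comparison with vehicle treatment.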

[11] = NCI Yeast Anticancer Drug Screen. Data for the bub3 strain (AID 167); details: S. cerevisiae bub3 mutant strain, stronger effect = higher value
Method in brief: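 Growth of a checkpoint-deficient yeast mutant is measured after compound exposure. Values represent inhibition relative to vehicle.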

[12] = NCI Yeast Anticancer Drug Screen. Data for the wt2 strain (AID 169);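 also: 0% = growth of vehicle-treated yeast cultures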; details: S. cerevisiae wt2 strain growth inhibition, stronger effect = higher value
Method in brief: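 The panel's yeast strains carry defined changes in DNA repair or cell cycle genes. Each strain is grown with compound, and growth loss is scored relative to vehicle.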

[13] = NCI Yeast Anticancer Drug Screen. Data for the mlh1 strain (AID 171);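 also: 0% = growth of vehicle-treated control cultures of the same strain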; details: S. cerevisiae mlh1 strain growth inhibition, stronger effect = higher value
Method in brief: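 Inhibition values reflect reduced yeast growth in the presence of compound, referenced to vehicle controls, using a strain chosen for its alteration in DNA repair or cell cycle control.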

[14] = NCI Yeast Anticancer Drug Screen. Data for the sgs1 strain (AID 173);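 also: 0% = growth of vehicle-only control cultures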; details: S. cerevisiae sgs1 mutant, stronger effect = higher value
Method in brief: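 Vehicle-treated cultures served as reference for growth inhibition of a yeast strain altered in DNA damage repair or cell cycle control after compound exposure.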

[15] = NCI Yeast Anticancer Drug Screen. Data for the mlh1 rad18 strain (AID 175); details: S. cerevisiae mlh1 rad18 strain growth inhibition, stronger effect = higher value
Method in brief: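 Inhibition values reflect reduced growth of mutant yeast versus vehicle-treated controls following compound exposure; the mutations affect DNA damage repair.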

[16] = NCI Yeast Anticancer Drug Screen. Data for the rad18 strain (AID 177); details: S. cerevisiae rad18 mutant growth inhibition, stronger effect = higher value
Method in brief: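 Steps: expose repair-mutant yeast to compound; measure growth; express as inhibition relative to vehicle control.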

[17] = at 5.0 µM (retest, dose inferred, filed as 0.5)
[18] = at 50.0 µM (retest, dose inferred, filed as 5.0)

Measured: growth inhibition

O=C(O)C1CCCCC1c1c2ccc(=O)cc-2oc2cc(O)ccc12 (stereo not drawn)
inactive: [1]; at 1.2 µM 2% | [1]; at 3.7 µM -3% | [1]; at 11.0 µM 1% | [1]; at 33.0 µM 39% | [2]; at 1.2 µM -24% | [2]; at 3.7 µM -19% | [2]; at 11.0 µM -21% | [2]; at 33.0 µM 12% | [3]; at 1.2 µM 11% | [3]; at 3.7 µM 16% | [3]; at 11.0 µM 16% | [3]; at 33.0 µM 22% | [3]; at 100.0 µM 38% | [4]; at 1.2 µM 15% | [4]; at 3.7 µM 16% | [4]; at 11.0 µM 21% | [4]; at 33.0 µM 46% | [5]; at 1.2 µM 16% | [5]; at 3.7 µM 19% | [5]; [17] 52% | [5]; at 11.0 µM 9% | [5]; at 33.0 µM 28% | [6]; at 1.2 µM -3% | [6]; at 3.7 µM -1% | [6]; [17] 59% | [6]; at 11.0 µM 3% | [6]; at 33.0 µM 17% | [7]; at 1.2 µM -21% | [7]; at 3.7 µM -20% | [7]; at 11.0 µM -18% | [7]; at 33.0 µM 0% | [8]; [17] 10% | [9]; at 1.2 µM 13% | [9]; at 3.7 µM 14% | [9]; at 11.0 µM 12% | [9]; at 33.0 µM 37% | [10]; [17] 43% | [11]; at 1.2 µM 14% | [11]; at 3.7 µM 22% | [11]; [17] 44% | [11]; at 11.0 µM 27% | [11]; at 33.0 µM 55% | [12]; at 1.2 µM -20% | [12]; at 3.7 µM -18% | [12]; at 11.0 µM -7% | [12]; at 33.0 µM 15% | [13]; at 1.2 µM -26% | [13]; at 3.7 µM -21% | [13]; at 11.0 µM -16% | [13]; at 33.0 µM -1% | [14]; at 1.2 µM -17% | [14]; at 3.7 µM -15% | [14]; at 11.0 µM -15% | [14]; at 33.0 µM 13% | [15]; [17] 47% | [16]; at 1.2 µM -12% | [16]; at 3.7 µM -18% | [16]; at 11.0 µM -3% | [16]; at 33.0 µM 25%
active: [1]; at 100.0 µM 93% | [2]; at 100.0 µM 91% | [4]; at 100.0 µM 95% | [5]; [18] 95% | [5]; at 50.0 µM 86.3% | [5]; at 100.0 µM 90% | [6]; [18] 94% | [6]; at 50.0 µM 86.8% | [6]; at 100.0 µM 92% | [7]; at 100.0 µM 92% | [8]; [18] 77% | [8]; at 50.0 µM 89.5% | [9]; at 100.0 µM 94% | [10]; [18] 87% | [10]; at 50.0 µM 86.4% | [11]; [18] 88% | [11]; at 50.0 µM 86.7% | [11]; at 100.0 µM 92% | [12]; at 100.0 µM 94% | [13]; at 100.0 µM 86% | [14]; at 100.0 µM 91% | [15]; [18] 93% | [15]; at 50.0 µM 81.5% | [16]; at 100.0 µM 93%

Reference: PubChem BioAssay (NCI)
